Here are results for 58 compounds from PubChem BioAssay AID1222 (Sanford-Burnham Center for Chemical Genomics, 2008).

The structures appear in SMILES notation. Out of some 190,000 compounds screened, fewer than 10 were called active. These entries were drawn from the full list. Entries with a potency or affinity are not part of this list. Values without a mark were called inactive.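 Rule for the calls: active = EC50 below 50 µM in the dose-response confirmation; inactive = the rest.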

The nature of the assay: rescue of cells from ER stress-induced death, primary screen, 384-well, CSM14.1, thapsigargin, ATP luminescence (AID 1222).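 Note: death triggered by thapsigargin at about 15 µM added after 2 h compound pretreatment; cell ATP read after overnight thapsigargin exposure of roughly 18 to 22 hours; reference of the scale not given here.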 The settings on record: CSM14.1 thapsigargin-induced death rescue, at 20 µM, hits give high values.
Regarding `COc1ccc(C2N(c3ccc(OC)cc3)C(=S)N3CCCN23)cc1` (stereo not drawn), the cellular ATP content (survival) is 3.3%.
The figure for `COc1ccccc1NC(=S)N(Cc1ccc(C)cc1)Cc1cccnc1` is 2.6%.
The figure for `Cc1ccc(C(=O)NNC(=O)CSc2nnc(-c3ccccc3)n2Cc2ccccc2)cc1` is -1.4%; for `O=C(CSc1ncnc2nc[nH]c12)N1CCN(c2ccccc2)CC1` it is 0.6%; for `CC1CCN(CCC(=O)N/N=C/c2ccc([N+](=O)[O-])cc2)CC1` it is -1.3%.
The figure for `CC(C)C(=O)c1cn(CC(=O)N2CCCc3ccccc32)c2ccccc12` is 0.1%.
Regarding `O=C(NC1CCCCC1)C(c1ccc2ncccc2c1)N(Cc1cccs1)C(=O)c1cccs1` (stereo not drawn), the cellular ATP content (survival) was -8.2%.
On to `O=C(NC1CCCCC1)C(c1ccc2ncccc2c1)N(Cc1ccc2c(c1)OCO2)C(=O)c1cccs1` (stereo not drawn), for which the cellular ATP content (survival) is -4%.
The figure for `O=C(CCCC(=O)N(c1ccc2c(c1)OCCO2)C(C(=O)NC1CCCCC1)c1ccc(F)cc1)Nc1ccccn1` (stereo not drawn) is -0.3%.
Then `O=C(NC1CCCCC1)C(c1ccc2ncccc2c1)N(Cc1ccccc1)C(=O)c1cccs1` (stereo not drawn), with -2.1%.
The figure for `COc1ccc(CN(C(=O)c2nsc(Cl)c2Cl)C(C(=O)NC2CCCCC2)c2ccc(OC)cc2)cc1` (stereo not drawn) is -2.1%; for `O=C(NC1CCCCC1)C(c1ccc2ncccc2c1)N(Cc1ccc(F)cc1)C(=O)c1cccs1` (stereo not drawn) it is -1.3%.
Turning to `COc1ccc(C(C(=O)NC2CCCCC2)N(C(=O)CCCC(=O)Nc2ccccn2)c2ccc3c(c2)OCCO3)cc1` (stereo not drawn), the cellular ATP content (survival) was 3.5%.
`O=C(NC1CCCCC1)C(c1ccc2ncccc2c1)N(Cc1ccco1)C(=O)c1ccc2c(c1)OCCO2` (stereo not drawn): the cellular ATP content (survival) was 14.1%.
As to `OC(C#CCN1CCOCC1)(c1ccccc1)C1CC1` (stereo not drawn), the cellular ATP content (survival) was -0.9%.
Consider `COc1ccc(C(CC(=O)O)NC(=O)Cc2ccccc2)cc1OC` (stereo not drawn), for which the cellular ATP content (survival) is -3%.
Regarding `C=CCOc1ccc(C2CC(C)=NN2c2ccccc2)cc1` (stereo not drawn), the cellular ATP content (survival) was 6.2%.
Turning to `Cc1ccc2c(c1)nnn2C1CCN(CC(=O)NCc2ccccc2F)CC1`, the cellular ATP content (survival) was 3.5%.
`COc1cc(C(C#N)N2N=C(c3ccccc3)CC2c2ccccc2)ccc1O` (stereo not drawn): the cellular ATP content (survival) was 0.2%.
As for `CN(C)c1nc(N/N=C/c2ccccc2O)nc(Nc2ccc(F)cc2)n1`, the cellular ATP content (survival) was -6.9%.
On to `Fc1cccc(Cc2noc(CN3CCC(c4ccncc4)CC3)n2)c1`, for which the cellular ATP content (survival) was 1.8%.
The figure for `O=C(COc1ccc(Cl)cc1Cl)NCCCCc1ccccc1` is -2.7%; for `CS(=O)(=O)N1CCCC(C(=O)NCc2ccc(F)cc2)C1` (stereo not drawn) it is 0.6%; for `CC(=O)Nc1sc2c(c1C(c1ccccn1)N1CCN(C)CC1)CCCC2` (stereo not drawn) it is -0.7%.
The figure for `Cc1ccc(-c2nc(CSCC(=O)N3CCN(c4ccccn4)CC3)c(C)o2)cc1` is -0.2%.
For the compound `COc1ccccc1OCc1ccc(C(=O)NCC(C)C)o1`, the cellular ATP content (survival) is 2.9%.
The figure for `COc1cccc(CN=C2Nc3ccccc3CS2)c1` is 0.2%; for `O=C(Nc1cc(C(F)(F)F)ccc1N1CCOCC1)c1cccc(F)c1` it is 0.4%; for `O=C(Nc1ccccc1)c1nn(-c2ccccc2)c(=O)cc1C(F)(F)F` it is 2%.
Then `COc1ccccc1C(C)N(C)Cc1nc(COc2ccccc2)no1` (stereo not drawn), with -1.1%; and `COc1ccc(CCN(Cc2cccs2)S(=O)(=O)c2ccc(S(=O)(=O)N3CCCCCC3)cc2)cc1OC`, with -1.5%; and `O=C1c2cccc(OCC(=O)N3N=C(c4cccs4)CC3c3ccc(F)cc3)c2CCN1Cc1ccccc1` (stereo not drawn), with -2.7%.
For the compound `CN1CCc2c(OCC(=O)N3N=C(c4cccs4)CC3c3ccc(F)cc3)cccc2C1=O` (stereo not drawn), the cellular ATP content (survival) was 1.4%.
Then `CC(C)OP(=O)(OC(C)C)C(Nc1ccccc1)c1ccccc1C(F)(F)F` (stereo not drawn), with 2.8%; and `CCOC(=O)c1c(NC(=O)C[n+]2ccc(N(C)C)cc2)sc(C)c1C`, with -2%.
The figure for `Cn1cc(Cl)c(C(=O)NNC(=S)NC2CCCCC2)n1` is 1.1%.
Then `COC(=O)c1sc2ccccc2c1-n1cccc1C(=O)C(=O)Nc1ccc(OC)cc1`, with 4.6%; and `COc1ccc(/C=C(/NC(=O)c2ccccc2)c2nc3ccc(Cl)cc3[nH]2)cc1OC`, with 1.1%; and `Cc1ccccc1NS(=O)(=O)c1cc(C(=O)N2CCc3ccccc3C2)ccc1C`, with 0.4%.
In the case of `CC(C)(C)C(=O)Nc1nc(=S)ss1`, the cellular ATP content (survival) is 0%.
The figure for `CCn1c(NCc2ccc3c(c2)OCO3)nc2ccccc21` is -1%; for `CCOC(=O)c1cnc(-n2nc(C)cc2C)nc1Nc1ccc2c(c1)OCO2` it is -1.2%; for `CCn1cc(C(=O)O)c(=O)c2cc(S(=O)(=O)N(C)C)ccc21` it is -1.2%.
The figure for `O=C(Nc1ccc(N2CCOCC2)cc1)c1ccc(Cl)nc1` is -0.7%; for `CCOc1ccccc1NC(=O)COC(=O)C(CC)c1ccccc1` (stereo not drawn) it is 0.7%.
On to `CCCCP(=O)(CCCC)c1ccccc1C(=O)O`, for which the cellular ATP content (survival) was -0.7%.
As to `O=C(OCc1cc(=O)n2c(n1)sc1ccccc12)c1ccc(O)cc1O`, the cellular ATP content (survival) was -1.2%.
Turning to `COc1ccc(NC(=S)Nc2ccc(S(N)(=O)=O)cc2)c(OC)c1`, the cellular ATP content (survival) was -0.3%.
With `CC(=O)c1c(C)nc2ccc(Br)cc2c1C(=O)O`, the cellular ATP content (survival) is 0.7%.
Take `COc1cccc(C2CC(c3cccs3)=NN2C(=S)Nc2ccccc2)c1OC` (stereo not drawn): the cellular ATP content (survival) is 2.5%.
For the compound `COc1ccc(S(=O)(=O)N2CCC(C(=O)N3CCc4ccccc4C3)CC2)cc1Cl`, the cellular ATP content (survival) was 0.7%.
The figure for `CCOC(=O)c1cc2c(=O)n3ccccc3nc2n(Cc2ccccc2Cl)c1=N` is -1.3%; for `CCCCNS(=O)(=O)c1ccc(S(=O)(=O)NCc2ccncc2)cc1` it is -1.8%; for `Cc1nc(N2CCC(C(N)=O)CC2)c2c(-c3cccs3)csc2n1` it is -2.2%.
Then `CCOC(=O)C1=C(C)Nc2ccccc2N=C1NC(=O)CCCN1C(=O)c2ccccc2C1=O`, with -1.5%; and `COc1cc([N+](=O)[O-])ccc1NC(=O)c1cccc(NC(=O)C(C)C)c1`, with 2.2%.
With `COC(=O)C1=NN(C(C)=O)C2(CC(=O)N(c3cccc(C)c3)C2=O)C1` (stereo not drawn), the cellular ATP content (survival) is -0.1%.
Then `CCN(C(=O)COc1ccccc1)C1CCCCC1`, with -1.5%.
